A selection: hits, their analogues and other compounds. The true share with any hit is near 0.9%.
gsp ag: activates gsp, the McCune-Albright syndrome mutation; gsp mutant cells, cAMP HTRF, 30 min; Potency, µM (top dose mostly 76.9 µM), without a hit: at the top dose activation (cAMP increase), most hits filed as activators; 340,000 tested, 0.13% active; AID 624287; active = well fitted activation curve with a large enough effect; inconclusive = small, poorly fitted or top-dose-only effect, or another doubt; inactive = no such curve, though single readings can be large or run the other way; cell line not stated here;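 note: phosphodiesterase inhibitor Ro 20-1724 added with compounds to block cAMP breakdown; potency is the fitted concentration of half-maximal effect; nearly all actives have a fitted effect of over 60% in size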
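Cells in DMEM/10% FBS with G418 were pretreated with compounds in DMSO plus […] (300 uM stock) for 30 min at 37C. cAMP was measured by HTRF (cAMP-d2 plus anti-cAMP antibody-K) after 30 min at room temperature.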
RXFP1 agonist: agonists of human relaxin receptor RXFP1; Q9HBX9; HEK293T-RXFP1 cAMP TR-FRET, 30 min; response scale: percent of porcine relaxin response, buffer zero; Potency, µM (highest dose often 57.5 µM), without a hit: at the top dose activation, most hits filed as activators; 370,000 tested, 0.3% active; AID 2676; active = well fitted activation curve with a large enough effect; inconclusive = small, poorly fitted or top-dose-only effect; note: potency is the fitted concentration of half-maximal effect; % is set by controls: 0 for no effect and ±100 for the full control effect; nearly all actives have a fitted effect of over 60% in size
Target sequence (Q9HBX9 whole entry, looked up): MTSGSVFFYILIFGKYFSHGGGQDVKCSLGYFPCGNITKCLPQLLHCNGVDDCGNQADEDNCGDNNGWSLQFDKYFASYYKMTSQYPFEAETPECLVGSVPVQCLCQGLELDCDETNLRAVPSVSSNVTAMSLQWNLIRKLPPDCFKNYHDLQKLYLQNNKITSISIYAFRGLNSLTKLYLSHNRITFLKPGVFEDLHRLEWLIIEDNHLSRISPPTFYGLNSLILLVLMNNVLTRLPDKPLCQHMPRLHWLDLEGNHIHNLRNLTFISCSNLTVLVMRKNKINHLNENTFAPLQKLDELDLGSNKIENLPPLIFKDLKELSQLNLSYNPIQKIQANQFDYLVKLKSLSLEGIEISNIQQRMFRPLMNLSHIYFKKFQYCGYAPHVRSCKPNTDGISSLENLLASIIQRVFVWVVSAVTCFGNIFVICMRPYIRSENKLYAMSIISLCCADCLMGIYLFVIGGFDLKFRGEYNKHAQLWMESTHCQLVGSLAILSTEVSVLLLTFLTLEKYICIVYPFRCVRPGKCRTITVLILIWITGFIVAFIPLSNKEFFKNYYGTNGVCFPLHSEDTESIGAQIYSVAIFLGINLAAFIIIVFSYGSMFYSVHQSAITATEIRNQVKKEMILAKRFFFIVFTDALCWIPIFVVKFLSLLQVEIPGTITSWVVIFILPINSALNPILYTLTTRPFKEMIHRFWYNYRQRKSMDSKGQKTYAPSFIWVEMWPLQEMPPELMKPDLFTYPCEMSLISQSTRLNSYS
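HEK293T cells stably expressing RXFP1 were pretreated with the PDE4 inhibitor Ro 20174, exposed to compounds for 30 min at 37C, lysed, and cAMP was read by TR-FRET. Data normalized to buffer (basal) and 29 nM porcine relaxin (100%).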
RXFP1 antag: antagonists of human relaxin receptor RXFP1 | HEK293-RXFP1, relaxin-stimulated cAMP HTRF, 30 min; hits give low values | Q9HBX9 | 350,000 tested, 0.59% active | activity change, negative = inhibition, % at 57.5 µM;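 active = activity change of -60% or lower, but not beyond a set lower limit; inconclusive = change between -60% and -40%, or beyond the set limit; inactive = change above -40%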; note: % is set by controls: 0 for no effect and ±100 for the full control effect
gsp antagonist: antagonists of gsp mutant (McCune-Albright syndrome). 340,000 tested, 0.4% active. AID 624288. Potency, µM (highest dose often 76.9 µM), for inactives: at the highest dose activity change, negative = inhibition, most hits filed as inhibitors. gsp-mutant cells, cAMP HTRF, 30 min; calls by dose curve; cell line not stated here;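 note: intracellular cAMP measured with PDE inhibitor Ro 20-1724 present during compound exposure; potency is the fitted concentration of half-maximal effect; % is set by controls: 0 for no effect and ±100 for the full control effect; nearly all actives have a fitted effect of over 65% in size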
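Cells in G418 medium, seeded 16-24 h, 37C; buffer exchange to DPBS + 1 mM CaCl2, 0.5 mM MgCl2, 0.05% BSA; cpds in DMSO + […] (300 uM stock), 30 min 37C; HTRF cAMP detection.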
Numbers without * were called inactive; ! = not active in a repeat; [ ] = remark or other dose.

CCC(C)S(=O)(=O)c1oc(-c2ccc(F)cc2)nc1S(=O)(=O)c1ccc(F)cc1 (configuration not stated) was read as RXFP1 agonist 1.7% and RXFP1 antag inconclusive.
Screening COC(=O)c1cc(-c2ccc3c(c2)OCO3)nc2ccccc12 returned gsp ag -19.5%, RXFP1 agonist 5.3%, RXFP1 antag -0.1 and gsp antagonist inconclusive.
O=C(Nc1ccc(N2CCN(c3ncccc3C(F)(F)F)CC2)nc1)c1cccs1 was read as gsp ag 3.1%[15.4 µM], RXFP1 agonist 2.6%, RXFP1 antag -69.0* and gsp antagonist 50.1µM*.
Screening O=C(c1cccs1)N1N=C(c2ccccc2)CC1c1ccc(O)cc1 (configuration not stated) returned gsp ag 22.5%, RXFP1 agonist -1.3%, RXFP1 antag inconclusive and gsp antagonist 28.2µM*.
For O=C(CCCN1CCN(c2ccc(F)cc2)CC1)NC1c2ccccc2CSc2ccccc21 (configuration not stated) the results were RXFP1 antag -27.4.
Cc1nn(S(=O)(=O)c2cccs2)c(C)c1Sc1ccc([N+](=O)[O-])cc1 was read as gsp ag -4.1%, RXFP1 agonist 3.3%, RXFP1 antag -5.0 and gsp antagonist 25.1µM*.
Screening Cc1ccc(S(=O)(=O)N2CCN(C(=O)CNC(=O)c3sc4ccccc4c3Cl)CC2)cc1 returned gsp ag 11.2µM*, RXFP1 agonist 7.9%, RXFP1 antag -13.6 and gsp antagonist -33.2%.
`CCC(=O)N1c2ccc(S(=O)(=O)CCC(=O)N3CCN(c4ccc(F)cc4)CC3)cc2CC1C` (configuration not stated) gave RXFP1 agonist 2.9%.
CCN(CCNC(=O)c1ccc(CSc2nc3ccncc3[nH]2)cc1)c1ccccc1 was read as gsp ag -233.3%, RXFP1 agonist 0.2% and gsp antagonist -6.1%.
Screening Cc1ccc(/C=N/n2c(COc3ccccc3)n[nH]c2=S)cc1 returned gsp ag 23.0%, RXFP1 agonist -0.1%, RXFP1 antag -2.0 and gsp antagonist -19.8%.
For CC(C)c1ccc(S(=O)(=O)N2CCN(Cc3cccc(F)c3)CC2)cc1 the results were RXFP1 agonist 1.1% and RXFP1 antag -18.3.
Screening CCc1cccc(NC(=O)CCCn2nc(C)c3c(C)n(-c4ccccc4)nc3c2=O)c1 returned gsp ag 13.2%, RXFP1 agonist -0.3%, RXFP1 antag -65.6* and gsp antagonist -12.9%.
`CC1=CC2=NC(=O)/C(=C\c3ccc(OC(=O)c4ccco4)cc3)C(=N)N2O1` gave gsp ag -16.5%, RXFP1 agonist -0.7%, RXFP1 antag -21.8 and gsp antagonist 14.1%.
Screening O=C(NNc1c2ccccc2nc2ccccc12)c1ccc(O)cc1 returned gsp ag -30.3%, RXFP1 agonist -0.1%, RXFP1 antag -8.0 and gsp antagonist 35.5µM*.
For CCc1c(C)sc2c1CCN(Cc1ccccc1)C2c1ccccc1 (configuration not stated) the results were RXFP1 agonist 2.5% and RXFP1 antag -10.3.
Screening CCOC(=O)c1sc2nc(C)nc(SCC(=O)N(C)C3CCS(=O)(=O)C3)c2c1C (configuration not stated) returned gsp ag 15.8µM*, RXFP1 agonist 11.8%, RXFP1 antag -0.2 and gsp antagonist 8.3%.
For N#C/C(=C\c1cccnc1)C(=O)Nc1cccc2ccccc12 the results were gsp ag inconclusive, RXFP1 agonist -0.8%, RXFP1 antag -67.2* and gsp antagonist 10.1%.
CC(C)c1ccc(NS(=O)(=O)c2ccc3nc(-c4ccccc4)[nH]c3c2)cc1 was read as RXFP1 agonist 0.8% and RXFP1 antag -68.5*.
For Cc1nn(S(=O)(=O)c2cccs2)c(C)c1Sc1ccccc1 the results were RXFP1 agonist 3.0%.
For Cc1ccccc1CSc1cn(CC(=O)N2CCCCC2)c2ccccc12 the results were RXFP1 agonist -1.9% and RXFP1 antag -35.0.
Cc1nn(C)c(C)c1N1C(=O)c2cccc3c(N)ccc(c23)C1=O was read as gsp ag inconclusive, RXFP1 agonist 6.7%, RXFP1 antag 0.6 and gsp antagonist 3.2%.
COc1ccccc1NC(=O)c1ccc2c(Cl)c3c(nc2c1)CCCC3 was read as RXFP1 agonist 2.0%.
`O=C(O)CCCCn1c(SCc2cc(=O)n3cc(Cl)ccc3n2)nc2ccsc2c1=O` gave gsp ag inconclusive, RXFP1 agonist inconclusive, RXFP1 antag -4.5 and gsp antagonist 14.3%.
CCN(CC)CCCCN1c2ccccc2Sc2ccccc21 was read as gsp ag inconclusive, RXFP1 agonist -1.0%, RXFP1 antag -63.5* and gsp antagonist 10.7%.
`O=C(NC(Cc1c[nH]c2ccccc12)C(=O)Nc1ccc(F)c([N+](=O)[O-])c1)c1cccs1` (configuration not stated) gave gsp ag 1.1%, RXFP1 agonist -0.4%, RXFP1 antag -2.9 and gsp antagonist -2.0%.
For O=C(Nc1ccc2nc(SCC(=O)N3CCCC3)sc2c1)c1ccc(Br)cc1 the results were RXFP1 agonist 14.7% and RXFP1 antag -1.6.
`CSc1ccc(CN2CCc3c([nH]c4ccccc34)C2)cc1` gave gsp ag 6.6%[15.4 µM], RXFP1 agonist -0.4%, RXFP1 antag -34.0 and gsp antagonist 9.4%.
`O=C(NCCOC(=O)c1ccc(S(=O)(=O)N2CCOCC2)cc1)c1cccnc1` gave gsp ag 28.2µM*, RXFP1 agonist 23.2%, RXFP1 antag 9.2 and gsp antagonist 4.7%.
For COC(=O)c1ccccc1NC(=O)Cn1nc(C(F)(F)F)c2c1CCCC2 the results were RXFP1 agonist -1.4% and RXFP1 antag -26.3.
Cc1ccc(NCc2nc3ccccc3n2CCOc2ccccc2)cc1 was read as gsp ag -1.9%, RXFP1 agonist 5.4%, RXFP1 antag -62.0*! and gsp antagonist -9.0%.
`CC(C)c1ccc(/C=N/n2c(COc3ccccc3)n[nH]c2=S)cc1` gave gsp ag 26.4%, RXFP1 agonist 2.9%, RXFP1 antag -60.7* and gsp antagonist inconclusive.
Screening COc1ccccc1C(=O)OCc1cc(=O)n2nc(C(C)C)sc2n1 returned RXFP1 agonist -0.3%.
`CCCCCS(=O)(=O)c1oc(-c2cccs2)nc1S(=O)(=O)c1ccc(C)cc1` gave RXFP1 agonist -0.2% and RXFP1 antag 5.4.
O=[N+]([O-])c1cccc(S(=O)(=O)Nc2ccc(-c3ccc(N4CCCC4)nn3)cc2)c1 was read as gsp ag 1.2%[15.4 µM], RXFP1 agonist -1.2%, RXFP1 antag -71.0* and gsp antagonist -34.3%.
For COc1ccc(OCC(=O)NNc2c3ccccc3nc3ccccc23)cc1 the results were gsp ag -9.6%, RXFP1 agonist -1.3%, RXFP1 antag -37.5 and gsp antagonist 31.6µM*.
S=c1nc[nH]c2c1[nH]c1ccc(Cl)cc12 was read as gsp ag inconclusive, RXFP1 agonist 3.16µM*, RXFP1 antag -35.9 and gsp antagonist 9.7%.
`CCCOC(=O)c1cccc(NC(=O)c2c(-c3ccccc3Cl)noc2C)c1` gave RXFP1 agonist -0.1% and RXFP1 antag -38.3.
For Cn1cc(C(=O)Nc2ccc(F)c(Cl)c2)cn1 the results were gsp ag 6.3%, RXFP1 agonist 0.9%, RXFP1 antag -3.1 and gsp antagonist 11.2%.

From PubChem BioAssay
